Bioassay records (PubChem BioAssay)
PI5P4K alpha inh = qHTS for Inhibitors of phosphatidylinositol 5-phosphate 4-kinase (PI5P4K); Phosphatidylinositol 5-phosphate 4-kinase type-2 alpha (Homo sapiens), P48426; PI5P4Kalpha enzyme, ADP-Glo luminescence, 60 min; active compounds read low; max response, %; 330,000 tested, 1.2% active; AID 652105, 2013; active = max response of -50% or lower; inconclusive = between -30% and -50%; inactive = -30% or higher; note: value at the top dose of about 77 µM; % is set by controls: 0 for no effect and ±100 for the full control effect
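Controls without substrate or without enzyme flank wells where PI5P4Kalpha converts substrate using 5 microM ATP (final). Incubation lasts 60 minutes at room temperature; ADP formed is read by ADP-Glo luminescence.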
USP2a block = qHTS Assay for Inhibitors of Ubiquitin-specific Protease USP2a Using CHOP2 as the Reporter; USP2 core, Ub-CHOP2 coupled fluorogenic reporter, 485/531; Ubiquitin carboxyl-terminal hydrolase 2 (Homo sapiens), O75604; 330,000 tested, 0.01% active; Potency, µM (highest dose often 38.3 µM), inactives show top-dose activity change, negative = inhibition, usual class: inhibitors;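 note: potency is the fitted concentration of half-maximal effect; plate controls were DMSO wells for no effect and full inhibition by NEM control for full effect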
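Deubiquitinase activity read as fluorescence (485/531 nm) after Ub-CHOP2 cleavage activates the enterokinase reporter on its substrate; USP2 core 10nM, Ub-CHOP2 and substrate 25nM each, 30min compound preincubation then 60min RT; data normalized to NEM, curves fitted.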
USP1-UAF1 inh = Inhibitors of USP1/UAF1: Primary Screen. Ubiquitin carboxyl-terminal hydrolase 1 (Homo sapiens), O94782. recombinant USP1/UAF1, Ub-Rhodamine cleavage fluorescence. Potency, µM (titrated, usually from 57.1 µM), inactives show at the top dose activity change, negative = inhibition, most hits filed as inhibitors. 390,000 tested, 0.23% active; note: potency is the fitted concentration of half-maximal effect; % is set by controls: 0 for no effect and ±100 for the full control effect; nearly all actives have a fitted effect of over 60% in size
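USP1/UAF1 complex at 1 nM was preincubated with compound for 15 min at room temperature, then Ub-Rho substrate (150nM final) was added. Fluorescence (480/540 nm) was read kinetically, 6 reads every 60 seconds.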
PLK1 PBD inh = qHTS for Inhibitors of PLK1-PDB (polo-like kinase 1 - polo-box domain): Primary Screen; Serine/threonine-protein kinase PLK1 (Homo sapiens), P53350; Plk1 PBD binding of FITC phosphopeptide, fluorescence polarization; Potency, µM, for inactives: max response, negative = inhibition, hits mostly inhibitors; 360,000 tested, 2.8% active; AID 720504, 2013; note: potency is the fitted concentration of half-maximal effect; series mostly up to about 57 µM; % is set by controls: 0 for no effect and ±100 for the full control effect; nearly all actives have a fitted effect of over 65% in size
WRN helicase inh-1 = qHTS for Inhibitors of WRN Helicase. Bifunctional 3'-5' exonuclease/ATP-dependent helicase WRN (Homo sapiens), Q14191. WRN helicase unwinding, fluorescent forked duplex, kinetic. Potency, µM (titrated, usually from 114 µM), inactives show at the top dose activity change, negative = inhibition, most hits filed as inhibitors. 360,000 tested, 0.46% active. AID 651768, 2012; note: potency is the fitted concentration of half-maximal effect; % is set by controls: 0 for no effect and ±100 for the full control effect; nearly all actives have a fitted effect of over 55% in size
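Fluorescence dequenching readout, ex 525 nm/em 598 nm, kinetic mode: forked duplex DNA (100 nM final) with adjacent fluorophore and quencher unwound by WRN (20 nM final) with 2 mM ATP. Compound preincubation 15 min, room temperature.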
WRN helicase inh-2 = qHTS for Inhibitors of WRN Helicase: Confirmatory Assay for Cherry-picked Compounds; shares compounds with WRN helicase inh-1; WRN helicase DNA unwinding, fluorescence kinetic; Potency, µM (doses to about 57.1 µM), for inactives: top-dose activity, negative = inhibition, usual class: inhibitors; 610 tested, 63% active; note: potency is the fitted concentration of half-maximal effect; nearly all actives have a fitted effect of over 65% in size
TO displacement = qHTS for Inhibitors of WRN Helicase: Thiazole Orange DNA Binding Counterscreen; shares compounds with WRN helicase inh-1; thiazole orange DNA binding displacement, fluorescence; Potency, µM (doses to about 57.1 µM), for the others: at the top dose activity change, negative = inhibition, hits mostly inhibitors; 610 tested, 10% active; AID 720499, 2013;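 note: drop in dye fluorescence marks compound binding to DNA; potency is the fitted concentration of half-maximal effect; % is set by controls: 0 for no effect and ±100 for the full control effect; nearly all actives have a fitted effect of over 60% in size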
BLM counter = qHTS for Inhibitors of WRN Helicase: BLM Helicase Counterscreen for WRN Inhibitors; shares compounds with WRN helicase inh-1; Recombinant BLM helicase DNA unwinding, red fluorescence; Potency, µM (doses to about 57.1 µM), for inactives: at the top dose activity change, negative = inhibition, hits mostly inhibitors; 610 tested, 60% active; AID 720503, 2013; note: potency is the fitted concentration of half-maximal effect; nearly all actives have a fitted effect of over 60% in size
Active calls of the source: *; i = inactive; ? = inconclusive; . = no result given. Sampled rows, rich in hits. Any-hit rate of the full collection: about 3.3%. Unless noted, calls come from the whole dose curve; as a rule, active = well fitted curve in the direction sought with a large enough effect; inconclusive = small, poorly fitted or top-dose-only effect, or another doubt; inactive = no such curve, though single readings can be large; an effect the other way counts as inactive or inconclusive.

SMILES	PI5P4K alpha inh	USP2a block	USP1-UAF1 inh	PLK1 PBD inh	WRN helicase inh-1	WRN helicase inh-2	TO displacement	BLM counter
Cc1cc(=O)[nH]c(SCC(=O)NCc2ccco2)n1	-22	-2%	-5%	?	19µM*	?	-5%	22µM*
CCc1[nH]c(=O)[nH]c1C(C)S(=O)(=O)c1ccc(C)cc1 (stereo unspecified)	-4	1%	-7%	12µM*	?	2%	1%	?
N#Cc1c(-c2ccc(Cl)c([N+](=O)[O-])c2)no[n+]1[O-]	.	.	.	.	.	19µM*	-13%	22µM*
O=C1COc2ccc(C(=O)COC(=O)c3ccc4ccccc4n3)cc2N1	-18	0%	-18%	2%	?	14µM*	11%	8.6µM*
CC(C)(C)N(Cc1ccc2c(c1)OCO2)C(=O)/C=C\S(=O)c1ccccc1 (stereo unspecified)	-1	.	-8%	?	?	12µM*	-12%	24µM*
Cc1ccccc1N=Cc1cc2c(cc1O)OC(N)=C(C#N)C2c1ccccc1 (stereo unspecified)	?	1%	?	21%	?	?	21%	?
COC(=O)C(CC(=O)c1ccc(Br)cc1)n1ccnc1 (stereo unspecified)	.	1%	.	.	.	-15%	-11%	?
COc1cc(OC)cc(C(=O)N2CC(=O)Nc3ccc(Cl)cc3C2c2ccccc2)c1 (stereo unspecified)	.	.	-13%	.	.	.	.	.
CCN1/C(=C/c2ccc3cc(C)ccc3[n+]2CC)Sc2cc(C)c(C)cc21	-13	3%	?	5%	50µM*	24µM*	22µM*	?
CN1CCN(C(=O)CCCN2C(=O)/C(=C/c3ccccc3)SC2=S)CC1	-1	1%	-7%	-11%	-5%	.	.	.
CCCOc1ccc(CNC(=O)C(CC)n2nc(C)c3sc4ccccc4c3c2=O)cc1 (stereo unspecified)	.	.	-14%	.	.	.	.	.
CC(C)C(=O)OCc1cc(=O)n2nc(C3CC3)sc2n1	.	.	-18%	.	.	.	.	.
O=C(Nc1cccc(C(=O)OCc2cc(=O)n3c4c(sc3n2)CCCC4)c1)c1cccc(F)c1	.	.	-1%	.	.	.	.	.
CN(C(=O)CSc1nc(C2CCCC2)nc2c1c(=O)n(C)c(=O)n2C)c1ccccc1	.	.	-4%	.	.	.	.	.
O=c1c2ccccc2nc2sc(Nc3cccc(N4CCNCC4)c3)nn12	.	.	.	.	.	22µM*	-25%	?
N#C/C(=C\c1ccc(-c2ccc(C(=O)O)cc2)o1)c1nc2ccccc2[nH]1	?	7%	28µM*	44%	?	19µM*	179%	24µM*
Oc1ccc(Nc2ccc3ccccc3c2)cc1	?	.	-16%	?	?	-23%	?	?
Cc1cccc(NC(=O)c2cnn(-c3ccccc3)c2-n2cccc2)c1C	.	.	-6%	.	.	.	.	.
CNc1ccccc1C(C)(C)c1cc(-c2cccc(Br)c2)no1	6	-6%	-7%	3%	79µM*	?	-7%	?
